Calls of active or inactive are those of the source.
Key:
[1] = test system: Plasmodium falciparum Sir2 (PF13_0152, Sir2A); assay: pfSir2 binders on small-molecule microarrays, primary screen, biochemical, small-molecule microarray, 635 nm fluorescence (AID 1098); settings: small-molecule microarray binding, fluorescence 635 nm; higher = more signal;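 note: score merges spot fluorescence intensity with its signal-to-noise ratio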
[2] = small-molecule microarray binders of probe aDKK1, primary screen, biochemical, biotinylated probe, 635/667 nm fluorescence (AID 1099); settings: higher = more signal;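 note: score merges 667nm spot fluorescence with signal to noise across triplicate slides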
[3] = small-molecule microarray binders of probe aCHRDL2, primary screen, biochemical, biotinylated probe, 635/667 nm fluorescence (AID 1100); settings: higher = more signal
[4] = splicing luciferase reporter signal modulators, primary screen, spliceosome inhibition project, cell-based, HEK293, splice +/- reporter (AID 1101); settings: luminescence, 24 h, higher = more signal, called active from +8 up or from −8 down;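 note: HEK293 cells carrying a splicing-competent luciferase reporter gene; test concentration not given here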
[5] = target: Fibroblast growth factor 10 (Homo sapiens) (UniProt O15520); assay: FGF10 binders on small-molecule microarrays, primary screen, biochemical, small-molecule microarray, 635 nm fluorescence (AID 1102); settings: FGF10 binding, fluorescence 635 nm, higher = more signal
Chain of Fibroblast growth factor 10 (Homo sapiens) (O15520 whole entry, looked up): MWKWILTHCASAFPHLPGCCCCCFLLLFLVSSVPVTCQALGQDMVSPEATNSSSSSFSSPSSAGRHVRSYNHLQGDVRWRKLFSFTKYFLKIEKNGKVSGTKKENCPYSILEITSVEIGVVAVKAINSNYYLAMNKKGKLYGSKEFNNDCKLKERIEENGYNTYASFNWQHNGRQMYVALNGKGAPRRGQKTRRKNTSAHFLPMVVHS

[6] = test system: glycogen synthase kinase-3 (GSK3A per assay name; protocol says GSK3B); assay: GSK3 binders on small-molecule microarrays, primary screen, biochemical, small-molecule microarray, 635 nm fluorescence, GSK3A (AID 1103); settings: small-molecule microarray binding, fluorescence 635 nm; higher = more signal; note: the record names both GSK3A and GSK3B
[7] = target: Epidermal growth factor receptor (Homo sapiens) (UniProt P00533); assay: EGFR binders on small-molecule microarrays, primary screen, biochemical, small-molecule microarray, 635 nm fluorescence (AID 1104); settings: EGFR binding, higher = more signal;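 note: score merges 667 nm emission intensity with spot signal to noise over triplicate slides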
Chain of Epidermal growth factor receptor (Homo sapiens) (P00533 whole entry, looked up): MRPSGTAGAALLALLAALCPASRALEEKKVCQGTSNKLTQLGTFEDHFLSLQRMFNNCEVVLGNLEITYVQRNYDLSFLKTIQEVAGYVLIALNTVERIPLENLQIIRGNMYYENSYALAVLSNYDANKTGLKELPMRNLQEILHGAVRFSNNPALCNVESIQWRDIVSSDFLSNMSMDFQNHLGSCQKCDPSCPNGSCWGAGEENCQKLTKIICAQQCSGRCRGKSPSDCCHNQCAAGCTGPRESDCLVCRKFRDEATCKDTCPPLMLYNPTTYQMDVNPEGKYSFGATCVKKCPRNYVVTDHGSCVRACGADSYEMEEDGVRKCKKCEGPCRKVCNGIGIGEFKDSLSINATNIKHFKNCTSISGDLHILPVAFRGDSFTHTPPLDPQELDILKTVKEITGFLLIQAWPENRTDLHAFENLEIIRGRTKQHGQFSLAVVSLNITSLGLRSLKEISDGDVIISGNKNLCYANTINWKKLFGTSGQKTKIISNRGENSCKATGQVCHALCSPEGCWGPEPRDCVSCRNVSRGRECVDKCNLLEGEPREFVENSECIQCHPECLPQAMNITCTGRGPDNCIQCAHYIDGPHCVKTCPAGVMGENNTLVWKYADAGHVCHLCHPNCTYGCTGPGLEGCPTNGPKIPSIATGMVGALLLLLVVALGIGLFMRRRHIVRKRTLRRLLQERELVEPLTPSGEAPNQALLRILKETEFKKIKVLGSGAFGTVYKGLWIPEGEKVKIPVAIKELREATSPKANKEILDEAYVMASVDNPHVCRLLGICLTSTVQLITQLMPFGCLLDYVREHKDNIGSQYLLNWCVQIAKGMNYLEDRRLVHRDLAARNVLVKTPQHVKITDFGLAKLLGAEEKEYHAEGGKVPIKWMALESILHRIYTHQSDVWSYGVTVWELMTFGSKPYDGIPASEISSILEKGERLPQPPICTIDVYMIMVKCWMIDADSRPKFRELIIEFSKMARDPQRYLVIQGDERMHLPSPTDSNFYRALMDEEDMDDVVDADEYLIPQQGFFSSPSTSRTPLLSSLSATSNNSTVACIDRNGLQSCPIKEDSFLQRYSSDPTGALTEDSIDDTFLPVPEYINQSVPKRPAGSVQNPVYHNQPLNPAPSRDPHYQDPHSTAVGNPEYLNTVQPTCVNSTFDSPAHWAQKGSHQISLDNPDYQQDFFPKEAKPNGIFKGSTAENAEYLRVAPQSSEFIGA

[8] = target: Follistatin-related protein 3 (Homo sapiens) (UniProt O95633); assay: FSTL3 binders on small-molecule microarrays, primary screen, biochemical, small-molecule microarray, 635 nm fluorescence (AID 1105); settings: FSTL3 binding, higher = more signal;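 note: score merges emission near 667 nm and signal to noise per printed spot across three slides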
Chain of Follistatin-related protein 3 (Homo sapiens) (O95633 whole entry, looked up): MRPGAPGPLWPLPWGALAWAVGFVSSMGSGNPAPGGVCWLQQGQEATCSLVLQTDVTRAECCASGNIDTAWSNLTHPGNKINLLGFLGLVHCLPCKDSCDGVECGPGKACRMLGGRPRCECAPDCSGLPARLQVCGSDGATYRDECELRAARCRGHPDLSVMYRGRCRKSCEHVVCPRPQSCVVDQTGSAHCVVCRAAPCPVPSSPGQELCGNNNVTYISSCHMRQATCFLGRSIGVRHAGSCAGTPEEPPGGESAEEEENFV

[9] = target: Dickkopf-related protein 1 (Homo sapiens) (UniProt O94907); assay: DKK1 binders on small-molecule microarrays, primary screen, biochemical, small-molecule microarray, 635 nm fluorescence scan (AID 1106); settings: DKK1 binding, higher = more signal;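 note: score merges emission near 667 nm with signal to noise over three replicate slides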
Chain of Dickkopf-related protein 1 (Homo sapiens) (O94907 whole entry, looked up): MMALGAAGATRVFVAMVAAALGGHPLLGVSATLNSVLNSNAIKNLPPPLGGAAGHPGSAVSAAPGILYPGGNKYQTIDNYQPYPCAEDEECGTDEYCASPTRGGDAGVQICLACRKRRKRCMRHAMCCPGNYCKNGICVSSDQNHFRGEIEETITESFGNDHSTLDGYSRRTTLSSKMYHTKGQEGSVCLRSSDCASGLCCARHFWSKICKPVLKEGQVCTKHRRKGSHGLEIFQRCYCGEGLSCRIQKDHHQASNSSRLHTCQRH

[10] = test system: Inhibin beta A chain (activin A); assay: INHBA (activin A) binders on microarrays, primary screen, biochemical, small-molecule microarray, 635 nm fluorescence scan (AID 1107); settings: small-molecule microarray binding, higher = more signal;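 note: mouse activin A protein probed at 4.33 µg/mL on printed slides; score merges bound-protein fluorescence near 667 nm with spot signal-to-noise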
[11] = test system: Human papillomavirus type 1a protein E7 (residues 44-93); assay: HPV1a E7 fragment binders on microarrays, primary screen, biochemical, small-molecule microarray, residues 44-93, 635 nm fluorescence (AID 1108); settings: small-molecule microarray binding, fluorescence 635 nm; higher = more signal;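 note: E7 fragment applied at 1 µg/mL in TBST for 1 h at 4 C; score combines spot fluorescence with its signal to noise ratio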
[12] = modulators of HCV replicon luciferase signal, primary screen, HCV replication inhibitor project, Huh7 cells, luciferase reporter (AID 1109); settings: 48 h, higher = more signal;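 note: huh7 hepatoma cells harbouring a luciferase neomycin HCV replicon reporter; luciferase luminescence as measure of HCV replicon replication; test concentration not given here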
[13] = target: Left-right determination factor 2 (Homo sapiens) (UniProt O00292); assay: LEFTY2 binders on small-molecule microarrays, primary screen, biochemical, small-molecule microarray, 635 nm fluorescence scan (AID 1110); settings: LEFTY2 binding, higher = more signal
Chain of Left-right determination factor 2 (Homo sapiens) (O00292 whole entry, looked up): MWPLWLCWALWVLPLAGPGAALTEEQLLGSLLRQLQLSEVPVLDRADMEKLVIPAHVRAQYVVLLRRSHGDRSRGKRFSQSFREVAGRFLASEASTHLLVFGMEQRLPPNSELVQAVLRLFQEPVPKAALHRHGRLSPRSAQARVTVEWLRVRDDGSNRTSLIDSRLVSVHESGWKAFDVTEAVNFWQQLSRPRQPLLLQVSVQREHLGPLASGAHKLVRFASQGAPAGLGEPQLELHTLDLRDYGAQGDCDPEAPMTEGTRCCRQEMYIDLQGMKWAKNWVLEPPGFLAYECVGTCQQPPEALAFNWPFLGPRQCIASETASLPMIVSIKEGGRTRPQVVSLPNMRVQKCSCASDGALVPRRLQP

[14] = target: Calmodulin-1 (Homo sapiens) (UniProt P0DP23); assay: CALM1 binders on microarrays, EGTA buffer, profiling panel, biochemical, small-molecule microarray, Cy5-labelled CALM1 (AID 1111); settings: Cy5-CALM1 binding fluorescence, higher = more signal;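 note: labelled calmodulin applied in Tris saline Tween buffer holding calcium plus EGTA and DTT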
[15] = target: Calmodulin-1 (Homo sapiens) (UniProt P0DP23); assay: calcium-bound CALM1 binders on microarrays, profiling panel, artefact control for SMM control-protein annotation, biochemical, small-molecule microarray, Cy5-labelled CALM1, plus calcium (AID 1112); settings: Cy5-CALM1 binding fluorescence, higher = more signal;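 note: score merges spot fluorescence with signal to noise from triplicate slides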
[16] = small-molecule microarray binders of probe aWnt5a, primary screen, biochemical, biotinylated probe, 635/667 nm fluorescence (AID 1113); settings: higher = more signal;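 note: score merges 667 nm fluorescence intensity with signal-to-noise per printed feature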
[17] = small-molecule microarray binders of probe aShh, primary screen, biochemical, biotinylated probe, 635/667 nm fluorescence (AID 1114); settings: higher = more signal;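 note: probe is biotin-labelled aShh protein from a stem cell growth factor screen; measures binding of labelled protein to compounds printed on the slide; score merges feature fluorescence at 667 nm with signal-to-noise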
[18] = small-molecule microarray binders of probe aNog, primary screen, biochemical, biotinylated probe, 635/667 nm fluorescence (AID 1115); settings: higher = more signal;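 note: probe is biotinylated aNog protein used at 0.15 µg/mL for 1 h at 4 C; z-score combines 667 nm fluorescence of each spot with its signal to noise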
[19] = target: Torsin-1A-interacting protein 1 (Homo sapiens) (UniProt Q5JTV8); assay: LAP1 binders from COS7 cell lysate, primary screen, small-molecule microarray, 635/667 nm fluorescence (AID 1116); settings: COS7-hLAP1 lysate binding, 635 nm fluorescence, higher = more signal
Chain of Torsin-1A-interacting protein 1 (Homo sapiens) (Q5JTV8 whole entry, looked up): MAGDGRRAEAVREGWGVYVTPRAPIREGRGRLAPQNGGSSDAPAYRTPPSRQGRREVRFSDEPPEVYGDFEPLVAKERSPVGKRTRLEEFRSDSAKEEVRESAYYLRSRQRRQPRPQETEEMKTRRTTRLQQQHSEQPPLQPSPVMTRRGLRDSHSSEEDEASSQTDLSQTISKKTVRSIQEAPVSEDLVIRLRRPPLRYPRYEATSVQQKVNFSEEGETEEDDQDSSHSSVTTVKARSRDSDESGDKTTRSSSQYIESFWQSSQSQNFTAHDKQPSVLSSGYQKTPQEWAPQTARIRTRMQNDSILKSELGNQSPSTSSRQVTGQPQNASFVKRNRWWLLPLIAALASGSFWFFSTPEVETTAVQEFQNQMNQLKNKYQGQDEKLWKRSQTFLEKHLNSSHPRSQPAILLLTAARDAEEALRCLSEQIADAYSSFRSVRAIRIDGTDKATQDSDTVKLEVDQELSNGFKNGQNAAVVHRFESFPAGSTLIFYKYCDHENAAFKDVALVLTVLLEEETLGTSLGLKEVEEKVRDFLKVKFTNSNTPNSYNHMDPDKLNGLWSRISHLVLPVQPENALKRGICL

[20] = target: Alpha-bungarotoxin (Bungarus multicinctus) (UniProt P60615); assay: alpha-bungarotoxin binders on microarray, profiling panel, artefact control for SMM control protein annotation, biochemical, small-molecule microarray, Alexa647 label, 635/667 nm fluorescence (AID 1117); settings: alpha-BTX-A647 binding fluorescence, higher = more signal
Chain of Alpha-bungarotoxin (Bungarus multicinctus) (P60615 whole entry, looked up): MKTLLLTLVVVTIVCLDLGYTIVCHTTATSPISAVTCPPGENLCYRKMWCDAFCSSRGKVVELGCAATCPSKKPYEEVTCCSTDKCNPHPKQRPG

SMILES	composite z-score [1]	composite z-score [2]	composite z-score [3]	z-score [4]	composite z-score [5]	composite z-score [6]	composite z-score [7]	composite z-score [8]	composite z-score [9]	composite z-score [10]	composite z-score [11]	z-score [12]	composite z-score [13]	composite z-score [14]	composite z-score [15]	composite z-score [16]	composite z-score [17]	composite z-score [18]	composite z-score [19]	composite z-score [20]
[N-]=[N+]=Nc1ccccc1[C@H]1OC(c2ccc(OCCCO)cc2)=N[C@@]1(Cc1ccccc1)C(=O)NCCN1CCOCC1	1.59	1.34	1.29	-1.01 (inactive)	1.3	1.28	0.81	1.37	0.196	1.13	0.632	-1.85	0.331	2.07	0.469	0.248	0.171	-0.61	0.998	1.8
CCC1=C2CN(Cc3ccccc3)[C@@H](C(=O)Cc3ccccc3)C2C=CCC1 (stereo not given in full)	1.46	-0.0616	-0.141	-1.04 (inactive)	0.57	-0.439	-0.42	0.532	0.118	0.749	1.4	-0.618	0.133	-0.0133	-0.429	-0.124	-0.211	-0.185	0.0878	0.0601
[N-]=[N+]=Nc1ccccc1C[C@@]1(C(N)=O)N=C(c2ccc(OCCCO)cc2)O[C@@H]1c1ccccc1N=[N+]=[N-]	0.749	1.14	0.974	-1.36 (inactive)	-0.24	0.385	0.181	-0.199	-0.459	1.46	1.03	-2.35	-0.0762	1.51	0.827	-0.132	0.0948	-0.722	1.01	1.09
[N-]=[N+]=Nc1ccccc1[C@@H]1OC(c2ccc(OCCCO)cc2)=N[C@]1(Cc1ccccc1)C(=O)O	0.77	0.973	0.0948	-0.689 (inactive)	0.747	0.655	-0.129	0.455	-0.347	1.2	1.4	0.848	-0.529	1.57	0.886	0.0391	0.0659	0.135	1.35	1.7
C=C(COC)/C(=C/C[C@H](OC(=O)c1ccncc1)c1ccc(CO)o1)c1cnc2ccccc2c1	0.296	-0.155	-0.137	0.801 (inactive)	1.12	0.986	0.387	1.34	0.348	1.81	1.38	-0.403	0.321	-0.0747	-0.91	-0.0758	0.337	-0.12	0.865	1.91
[N-]=[N+]=Nc1ccccc1C[C@]1(C(=O)N2CCOCC2)COC(c2ccc(OCCCO)cc2)=N1	1.6	0.399	0.948	-0.59 (inactive)	0.613	1.33	-0.262	0.634	-0.259	0.959	1.41	-1.72	-0.253	0.201	-0.554	0.0317	0.14	-0.527	1.08	0.664
CCCCN1CC=CC23O[C@@H]4/C=C\CCCOC(=O)C4[C@H]2C(=O)N(CCO)[C@@H]3C1=O (stereo not given in full)	1.77	-0.356	0.644	-0.817 (inactive)	-1.29	-0.782	-1.26	-1.38	-1.58	-0.677	0.493	-0.219	-1.51	-0.343	0.278	-0.221	-0.206	-0.158	0.0966	-0.401
CS(=O)(=O)CCOC(=O)C1=CC(c2ccc(CO)cc2)=CC(C2CC2)N(Cc2sc3ccccc3c2Cl)C=C1C(=O)OCCS(C)(=O)=O (stereo not given)	0.677	0.251	0.365	2.53 (inactive)	0.686	0.519	0.645	1.21	0.334	1.63	0.491	-1.7	0.815	0.0782	0.0677	-0.0685	0.199	0.611	0.702	1.89
CCCCC(CC)C(O)C1C=CC2C(=O)N(c3ccccc3)C(=O)C2N1Nc1ccccc1F (stereo not given)	1.02	0.36	0.852	-0.561 (inactive)	0.944	1.23	-0.187	0.517	-0.505	0.744	1.41	-0.508	-0.285	0.0117	-0.264	0.0768	0.341	1.1	0.928	-0.176
COc1cc2c(cc1O)C(c1ccc(CN3CCCC3)cc1)N(Cc1cc3c(cc1Br)OCO3)CC2 (stereo not given)	-0.115	-0.106	-0.097	0.373 (inactive)	0.41	-0.237	-0.186	0.583	-0.367	0.992	-1.28	-2.92	-0.248	1.47	0.91	-0.109	-0.2	0.114	0.16	0.132
C=CCNC(=O)[C@@H]1[C@H]2C(=O)O[C@H](c3ccccc3)[C@H](c3ccccc3)N2[C@H](c2ccccc2OCCO)[C@@]12C(=O)Nc1ccc(C#CCC(C(=O)OC)C(=O)OC)cc12	1.66	-0.319	-0.604	-3.31 (inactive)	0.395	1.03	-0.114	0.276	0.0965	0.482	0.562	-3.28	-0.034	0.138	-0.147	-0.0258	-0.147	-0.303	0.458	0.894
COCCOC(=O)N1C(=O)[C@@]2(c3cc(C#CC4(O)CCCCCC4)ccc31)[C@H](C(=O)Nc1nc3ccccc3s1)[C@H]1C(=O)O[C@H](c3ccccc3)[C@H](c3ccccc3)N1[C@@H]2c1ccc(O)cc1	1.26	0.316	0.407	1.36 (inactive)	0.992	1.29	0.605	1.3	0.875	0.363	1.37	-0.895	1	1.29	0.102	-0.18	-0.0849	-0.188	0.286	1.1
CC1=C2[C@@H](CCc3ccccc3)OB(O)C[C@@H]2[C@@H]2C(=O)N(C)C(=O)[C@@H]2C1	-0.186	-0.232	-0.223	0.305 (inactive)	0.985	0.443	0.135	0.451	0.521	0.273	0.135	-0.779	0.173	0.0309	-0.338	-0.0519	0.0469	-0.137	0.284	0.769
COC(=O)[C@@]1(Cc2ccc(F)cc2)[C@H]2c3cc(C(=O)N(C)C)n(CCc4ccc(OC)c(Br)c4)c3C[C@H]2CN1C(=O)c1ccccc1	0.514	1.1	0.732	1.6 (inactive)	0.856	0.182	-0.086	0.145	-0.257	1.01	0.971	-3.74	-0.392	0.314	0.535	1.19	0.289	2.8	0.589	0.653
COc1ccc([Si](C)(C)[C@H]2[C@H](CC(=O)N(CCO)Cc3ccccc3)O[C@@]3(C(=O)N(C)c4c(Br)cc(C)cc43)[C@@H]2C)cc1	0.827	-0.0876	-0.356	-1.34 (inactive)	0.968	0.691	1.19	1.18	0.766	0.611	0.926	-4.28	1.12	-0.763	0.973	-0.176	-0.154	-0.291	0.491	0.572
CCOC(=O)C[C@H]1[C@H](OC(=O)c2ccc(C(=O)c3ccccc3)cc2)[C@@H](NC(=O)c2ccc(-c3ccccc3)cc2)c2cc(OCCCO)ccc2N1C(=O)Cc1ccc(OC)cc1	0.0732	0.223	0.777	-0.213 (inactive)	0.0382	0.0652	-0.274	0.0472	-0.537	0.783	0.625	-0.751	0.176	0.439	-0.122	-0.0236	-0.214	-0.468	0.759	0.355
